# Compounds with a hit are over-represented: about 27% of the library has one in this group of screens.
# Cav3 T inh – Cav3.2 calcium influx blockers – cell-based, Fluo-4 calcium fluorescence, FDSS, MLSMR library, primary screen; Voltage-dependent T-type calcium channel subunit alpha-1H (Homo sapiens), O95180; Cav3.2-expressing cells; stronger effect = lower value; B-score at 10 µM; hit rate 4% among 100,000; AID 449739, 2010;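 active means single-dose well whose peak fluorescence ratio is a statistical outlier from its plate by either plate-standardised score or position-corrected B-score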
# CYP2C9 act – human CYP2C9 activators, primary screen, biochemical, luminescence. recombinant CYP2C9, luciferin-H conversion; stronger effect = higher value; factor 1 = untreated enzyme, 0 = blocked. Cytochrome P450 2C9 (Homo sapiens), P11712. activation factor at 5 µM. hit rate 1.4% among 96,000;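 active means activation factor of 2 or more for CYP2C9 at a 5 µM dose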;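 further: 0 = sulfaphenazole-blocked wells and 1 = vehicle-only wells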
# CYP2C9 inh – blockers of cytochrome P450 2C9 activity – biochemical, luminescence, ADME assay, primary screen; AID 777, 2007; inhibition, % at 5 µM; hit rate 20% among 96,000; CYP2C9 Supersomes, luciferin-H conversion; P11712;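 active means blocking of liver enzyme CYP2C9 beyond about 50% at 5 µM, limit read from the data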
# CYP2C19 inhib – blockers of cytochrome P450 2C19 activity – biochemical, luminescence, ADME assay, primary screen | P33261 | CYP2C19 Supersomes, luciferin-H EGE luminescence, 30 min | inhibition, % at 5 µM | hit rate 21% among 96,000 | AID 778, 2007;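 active means CYP2C19 inhibition above a set limit at 5 µM in the primary screen, cut at about 50% in these data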;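 further: plate controls were negative control wells for no effect and 2.5 mM tranylcypromine positive control for full effect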
# CYP2C19 activ – human CYP2C19 activators, primary screen, biochemical, luminescence. AID 1025, 2008. 96,000 tested, under 10 active. Cytochrome P450 2C19 (Homo sapiens), P33261. recombinant CYP2C19, luciferin-H EGE luminescence; stronger effect = higher value; 0 = fully inhibited enzyme, 1 = untreated enzyme. activation factor at 5 µM;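 active means activation factor of at least 2 at 5 µM in the primary screen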;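 further: 0 = wells with 2.5 mM tranylcypromine and 1 = vehicle-only wells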
# Active calls of the source: *; nt = no result given.
SMILES,Cav3 T inh,CYP2C9 act,CYP2C9 inh,CYP2C19 inhib,CYP2C19 activ
COC(=O)CSc1nnc(CNc2nc(-c3ccccc3)cs2)n1C,0.329,nt,nt,nt,nt
Cc1ccc(-c2nnc3n2N=C(c2ccccc2Br)CS3)cc1,-4.02*,0.6,43.0,41.1,0.6
Oc1ccc2ccccc2c1C=Nc1ccccc1-c1nc2ccccc2[nH]1,nt,0.1,95.0*,44.9,0.6
C=CCNCCCCOc1c(Cl)cc(C)cc1Br,0.328,1.1,-10.2,57.2*,0.4
Cc1ccc(NC(=O)COc2ccccc2CNC(C)(C)CC(C)(C)C)cc1,-2.43,0.9,6.3,45.8,0.5
O=C(Nc1ccc(Cl)cc1)N(Cc1nnc2n1CCCCC2)c1ccccc1,-0.00434,1.3,-26.1,-16.3,1.2
CS(=O)(=O)N(CC(=O)N1CCCCCC1)c1ccc2c(c1)OCCO2,0.281,1.7,-65.3,18.5,0.8
N#CC1=C(N)SC2(CCCCC2)SC1c1ccccc1 (centres undefined),0.33,0.9,9.4,34.9,0.7
COc1ccc(S(=O)(=O)N2CCN(C)CC2)c2ccccc12,0.136,1.8,-82.7,12.9,0.9
OC(COc1ccc2c(c1)CCC2)Cn1cnc2ccccc21 (centres undefined),-2.45,0.9,8.7,10.1,0.9
CCO[C@@H]1OC(C(=O)N2CCN(C)CC2)=C[C@H](C(C)(C)C)[C@H]1CCCO,0.594,nt,nt,nt,nt
COc1ccc(C2CC(c3ccc(Cl)cc3)Nc3nc(NC(=O)c4ccco4)nn32)cc1 (centres undefined),-3.9*,nt,nt,nt,nt
CC1Cc2nc(SCC(=O)Nc3ccc4c(c3)OCO4)n(Cc3ccccc3)c(=O)c2S1 (centres undefined),-3.41,0.3,74.8*,83.5*,0.2
O=C(CCN1CCN(CC(=O)Nc2ccccc2Cl)CC1)Nc1ccccc1F,0.69,0.6,43.3,77.1*,0.2
COC(=O)CSc1ncnc2c1sc1nc(N3CCOCC3)c3c(c12)CCCC3,-0.679,0.7,31.2,13.4,0.9
COc1c(S(=O)(=O)N2CCCC2)ccc(Cl)c1Cl,nt,2.4*,-140.5,88.5*,0.1
O=[N+]([O-])c1ccc(C(=Nc2cccc3ccccc23)N2CCOCC2)cc1,nt,0.6,38.9,37.5,0.6
CC1CCC(C(=O)NC(C(=O)N2CCc3ccccc3C2)C(C)C)CC1 (centres undefined),-5.36*,0.8,15.1,16.5,0.8
CC1c2[nH]c3ccccc3c2CCN1C(=O)Nc1ccccc1 (centres undefined),-11.8*,nt,nt,nt,nt
C=CCSC(=C(C#N)C#N)c1cc2c([nH]1)CCCC2,-6.32*,0.4,63.1*,41.5,0.6
CCCn1c(CNc2ccccc2O)nc2ccccc21,0.466,0.7,27.9,51.1*,0.5
CCCOc1ccc(CSc2nnc(CCC)n2N)cc1,0.903,0.5,54.7*,66.0*,0.3
COc1ccc(C2(O)CCN(Cc3nnnn3Cc3ccc(C)cc3)CC2)cc1,-1.58,0.4,62.6*,51.0*,0.5
CCN(C(=O)C1CCN(S(=O)(=O)c2ccc3c(c2)oc(=O)n3C)CC1)c1cccc(C)c1,-0.00149,1,-0.4,10.2,0.9
O=C1c2ccccc2S(=O)(=O)c2cc(C(=O)N3CCN(C(=O)c4ccccc4)CC3)ccc21,0.538,nt,nt,nt,nt
SMILES,Cav3 T inh,CYP2C9 act,CYP2C9 inh,CYP2C19 inhib,CYP2C19 activ
CCCCC(=O)Nc1nn(CC(C)C)c2nc3ccccc3cc12,-1.46,0.7,28.6,29.6,0.7
Clc1ccc(CN=C2Nc3ccccc3CS2)cc1,-1.74,0.7,32.6,85.7*,0.1
CC(C)(C)OC(=O)NC(CCNC=C1C(=O)OC(C)(C)OC1=O)C(=O)O (centres undefined),0.507,0.8,15.3,-11.5,1.1
COc1ccccc1Nc1nc(-c2sc(NC(=O)C(C)(C)C)nc2C)cs1,0.189,0.6,40.2,11.6,0.9
COc1cc(O)c2c(c1)OC(C)(C)CC2=O,0.0528,1.1,-7.8,4.8,1
CC(C)(C)NS(=O)(=O)c1ccc(OCC(=O)NCCC2=CCCCC2)cc1,-0.25,0.2,84.4*,85.1*,0.1
CS(=O)(=O)N1CCN(c2nc3ccccc3s2)CC1,-3.23,1,1.1,1.2,1
CCNC(=O)COc1cccc2ccccc12,-0.186,1.1,-11.0,53.9*,0.5
O=C(CSc1nc2ccccc2s1)Nc1nccs1,-1.54,0.8,18.6,52.9*,0.5
COc1ccc(S(=O)(=O)Cc2ccc(C(=O)N3CCN(c4ccccn4)CC3)o2)cc1,0.351,0.2,80.6*,30.5,0.7
COc1ccc(-n2c(CNc3ccc(C)cc3)nnc2SCC(=O)Nc2nc(-c3ccccc3)cs2)cc1,-1.45,0.9,13.8,6.0,0.9
CCOc1cc(C)c(C(C)C)cc1S(=O)(=O)NCc1ccccn1,1.51,1.1,-12.5,22.5,0.8
Cc1nc2ccc(NC(=S)NC(C)C)cc2nc1C,1.18,1,-3.1,-7.5,1.1
Fc1ccccc1N1CCN(Cc2nc(-c3ccc(Cl)cc3Cl)no2)CC1,0.127,0.4,61.2*,38.3,0.6
Cc1ccc2c(c1)C(C)CC(C)(C)N2C(=O)NC1CCCCC1 (centres undefined),-0.848,1.4,-37.9,12.4,0.9
Cn1c(SCC(N)=O)nnc1C1CCN(C(=O)NCc2ccccc2)CC1,-0.181,1.2,-17.3,-14.6,1.1
CCOC(=O)C1CCCN(C(=O)Cc2ccc(Cl)cc2)C1 (centres undefined),-1.12,0.2,76.3*,29.9,0.7
CC1=Nc2ccccc2/C1=C\c1nc(-c2ccccc2)oc1O,-0.848,0.1,95.0*,42.2,0.6
Cc1cccc(OC(=O)c2ccc3nccnc3c2)c1,-0.182,0.5,53.7*,7.0,0.9
Cc1cc(C)c(OCCCCNCc2ccccc2)c(Cl)c1,-1.14,0.8,22.2,42.9,0.6
CCN(CC)S(=O)(=O)c1ccc2c(c1)nc(CCC(=O)OCC(=O)N1CCc3ccccc31)n2C,1.34,0.6,35.7,7.6,0.9
CCOCC(=O)Nc1nnc(SCCOC)s1,0.794,0.5,51.0*,1.2,1
O=C(Nc1nnc(-c2ccccc2Cl)o1)c1nc2ccccc2s1,-4.48*,0.7,34.2,68.6*,0.3
O=C(NCCCN1CCOCC1)c1cc2ccccc2o1,0.2,0.9,7.2,24.9,0.8
CC1CCc2c(sc(N)c2C(=O)OC(C)C)C1 (centres undefined),0.0105,1.4,-44.0,10.0,0.9

# Source: PubChem (several laboratories)
